Screening data from PubChem BioAssay.
Compounds with a hit are over-represented: about 0.54% of the library has one in this group of screens.
Vif-APOBEC3F blk: qHTS for Inhibitors of Vif-A3F Interactions: qHTS; HeLa A3F-eYFP + Vif (tagged APOBEC3F with the HIV-1 protein that degrades it), YFP fluorescence increase; Potency, µM (series often up to 46.1 µM), inactives show top-dose activity, negative = active; 0.2% of 390,000 active; AID 602313, 2012; further: potency means the concentration at half of the fitted maximal effect; % of control where 0% means no effect; nearly all actives have a fitted effect of over 65% in size
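HeLa cells stably expressing Vif plus C-terminally eYFP-tagged A3F were seeded, incubated overnight at 37 deg C, dosed with compound, incubated overnight again at 37 deg C. Yellow fluorescence (Ex 488/Em 500-530) reported blocked Vif-mediated A3F-eYFP degradation.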
Vif-A3G inh: qHTS for Inhibitors of Vif-A3G Interactions: qHTS; DNA dC->dU-editing enzyme APOBEC-3G (Homo sapiens), Q9HC16; HeLa A3G-eYFP + Vif (tagged APOBEC3G with the HIV-1 protein that degrades it), YFP fluorescence, overnight; Potency, µM (doses to about 46.1 µM), for the others: top-dose activity, negative = active, usual class: inhibitors; 0.076% of 410,000 active; AID 602310, 2012; further: potency means the concentration at half of the fitted maximal effect; on the % scale 0 is the no-effect control and ±100 the full control effect; nearly all actives have a fitted effect of over 60% in size
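HeLa cells stably expressing Vif and C-terminally eYFP-tagged A3G, seeded overnight at 37 deg C, then exposed to compound by pintool overnight at 37 deg C. Rise in yellow fluorescence (Ex 488/Em 500-530, Acumen) marks blocked Vif-driven A3G degradation.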
TRPML1 blocker: qHTS for Inhibitors of the Human Mucolipin Transient Receptor Potential 1 (TRPML1); AID 624415, 2012; Mucolipin-1 (Homo sapiens), Q9GZU1; 0.02% of 390,000 active; TRPML1-inducible cells, Ca2+ dye fluorescence, FDSS; stronger effect = lower value; inhibition of EC80 agonist-evoked calcium signal; activity change, negative = inhibition, % (test concentration not listed); in the data active means activity change below about -50%; inconclusive means between about -30% and that limit;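 further: stimulus is agonist 54-4 at its EC80 concentration; on the % scale 0 is the no-effect control and ±100 the full control effect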
Target sequence (Q9GZU1 whole entry, looked up): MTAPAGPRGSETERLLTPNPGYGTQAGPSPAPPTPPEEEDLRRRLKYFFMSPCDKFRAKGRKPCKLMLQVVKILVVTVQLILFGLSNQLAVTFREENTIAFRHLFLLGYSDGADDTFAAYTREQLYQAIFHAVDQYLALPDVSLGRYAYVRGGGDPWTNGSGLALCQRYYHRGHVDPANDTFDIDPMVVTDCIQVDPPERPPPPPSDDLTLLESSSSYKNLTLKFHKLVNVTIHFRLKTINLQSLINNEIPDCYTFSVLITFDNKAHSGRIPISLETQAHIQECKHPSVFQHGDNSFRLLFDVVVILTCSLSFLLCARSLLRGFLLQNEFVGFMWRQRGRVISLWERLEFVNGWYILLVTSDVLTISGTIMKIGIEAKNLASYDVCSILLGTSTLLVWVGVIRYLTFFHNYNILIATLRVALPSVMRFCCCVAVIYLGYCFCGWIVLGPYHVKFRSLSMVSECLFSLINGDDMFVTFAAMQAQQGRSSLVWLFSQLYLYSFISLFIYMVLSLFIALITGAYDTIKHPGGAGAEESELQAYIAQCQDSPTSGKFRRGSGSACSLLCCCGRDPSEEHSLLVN
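Calcium fluorescence in TRPML1-DL cells induced overnight with Tet: a 110 s read after compound pin addition, then a 110 s antagonist read after challenge with 54-4 at 4 uM final (EC80).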
AT treatment: qHTS Assay for Identifying a Potential Treatment of Ataxia-Telangiectasia; 0.19% of 320,000 active; F2112 A-T fibroblasts, KAP-1 phosphorylation AlphaLISA; neocarzinostatin DNA damage 30 min before lysis; Potency, µM (top dose mostly 57.5 µM), without a hit: top-dose activation, actives largely listed as activators; further: potency means the concentration at half of the fitted maximal effect; % of control where 0% means no effect; nearly all actives have a fitted effect of over 45% in size
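hTERT-immortalized A-T patient fibroblasts (F2112), 500 cells/well in OPTI-MEM, 1% FBS, got compounds for 60 min, then NCS for 30 min at 37C. Lysates were then assayed for phospho-KAP-1 by AlphaLISA (anti-pKAP1 donor, anti-KAP1 acceptor beads), 6 hr at 25C.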
TRPML1 agonist: qHTS for Agonists of the Human Mucolipin Transient Receptor Potential 1 (TRPML1); TRPML1-expressing cells, Ca2+ dye fluorescence, FDSS; activation, % (concentration not given with the values); 0.12% of 410,000 active; in the data active means activation above about 50%; inconclusive means mostly about 30% to 49%; further: 0% is about no effect
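Cells: TRPML1-DL, 1X Tet inducer, ~16 h at 37 degrees C/5% CO2. Dye: ABD Ca8 no-wash + quencher, 45-90 min RT. Read: 10 s baseline, compound add, 110 s agonist phase; 54-4 EC80 (4uM final), 110 s antagonist phase.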
An asterisk follows results filed as active; ? = inconclusive; · = not tested or not shown; [ ] = remark or other dose. Unless noted, the call rests on the fitted dose curve; in most records, active means well fitted curve in the direction sought with a large enough effect; inconclusive means small, poorly fitted or top-dose-only effect, or another doubt; inactive means no such curve, though single readings can be large; an effect the other way counts as inactive or inconclusive.

SMILES	Vif-APOBEC3F blk	Vif-A3G inh	TRPML1 blocker	AT treatment	TRPML1 agonist
CC(=O)Nc1ccc(N/C(N)=N/c2nc(C)cc(C)n2)cc1	-10.1%	1.5%	-1.5	-0.4%	0.6
CCCOc1cc(N(CC)CC)ccc1/C=C(/C#N)c1nc2ccc(C)cc2[nH]1	3.16µM*	?	31.5	0.5%	?
CCN(CC)c1ccc(/C=C(/C#N)c2nc3ccc(C)cc3[nH]2)c(OC(C)C)c1	-1.9%	?	-15.9	-10.7%	-0.5
CC(=O)N1CCOc2ccc(S(=O)(=O)N3CCC(C)CC3)cc21	-13.8%	1.4%	-59.2*	0.8%	0.2
c1cc(CNc2ccc3c(c2)OCO3)ccn1	-7.3%	1.1%	-5.6	0.6%	0.3
CCOC(=O)c1c(CSc2ccsc2)n(C)c2cc(Br)c(O)c(CN(C)C)c12	-1.3%	3.1%	1.4	8.91µM*	1.1
COC(=O)c1ccc(CSc2nnc3nc(C)cc(C)n23)cc1	?	-3.6%	19.9	7.8%	0.1
Cc1noc(/C=C/N(C)C)c1S(=O)(=O)N1CCc2ccccc21	-17.1%	-16.0%	3.1	25.1µM*	0.6
CCCN1C(=O)S/C(=C\c2ccc(N3CCOCC3)cc2C)C1=O	·	·	·	-2.0%	·
O=C(NCc1ccccc1)c1cccc2c1C(=O)c1ccc(/C=C/c3ccccc3)cc1S2(=O)=O	10µM*	-30.4%	-2.2	-1.4%	7.2
CCOc1ccc(OCC(=O)Nc2nnc3n2CCS3)cc1	-6.4%	1.7%	-5.7	·	0.6
CN(C)c1ccc(/C=C/c2ccnc3ccc(F)cc23)cc1	·	?	·	·	23.5
Cc1cccc(S(=O)(=O)Nc2cc(Cl)ccc2N2CCOCC2)c1	-8.1%	-9.7%	-16.2	15.8%	72.0*
Cc1ccc(-c2nn3c(=O)cc(CN4CCN(C(=O)/C=C/c5ccccc5)CC4)nc3s2)cc1	-1.6%	-2.2%	-5.5	·	0.2
Cn1c(-c2ccccc2)nc2cnccc21	2.3%	-9.9%	·	20µM*	·
Cc1ccc(CN2[C@H](C)[C@H](c3ccccc3)OCCS2(=O)=O)cc1	·	3.1%	·	·	2.1
CCCCN(C)CC(O)Cn1cc(/C=C/C(=O)c2ccc(OCC)cc2)c2ccccc21 (configuration not stated)	0.2%	-18.8%	-2.6	-20.0%	4.6
CCC1Oc2ccc(C)cc2N(CC(=O)N2CCN(c3ccccc3OC)CC2)C1=O (configuration not stated)	-4.6%	-0.1%	-16.1	·	-0.6
CCOC(=O)c1cc(S(=O)(=O)N2CCN(c3ccccc3OC)CC2)[nH]n1	0.7%	0.9%	-7.4	·	1.1
Cc1ccc2nc(-c3ccccn3)c(NC3CCCC3)n2c1	7.94µM*	-0.3%	-6.2	-0.7%	1.9
COc1ccccc1N1CCN(c2ncnc3n[nH]c(Br)c23)CC1	·	·	·	·	-1.1
Cc1cc(N2CCCC2)ccc1/C=C1/C(=O)N(C)C(=S)N1C	11.2µM*	?	-2.1	-0.4%	4.8
COc1ccc(Oc2nc3c(C)cccn3c(=O)c2/C=C(\C#N)c2nc3ccccc3[nH]2)cc1	·	·	8.3	·	1.0
CC1CCN(S(=O)(=O)c2ccc(C(C)C)cc2)CC1	14.6%	1.1%	-9.9	-4.8%	114.9*
OC(COc1ccc(F)cc1Cl)CN1CCC(Cc2ccccc2)CC1 (configuration not stated)	-1.8%	-6.1%	-2.0	3.55µM*	0.9
SMILES	Vif-APOBEC3F blk	Vif-A3G inh	TRPML1 blocker	AT treatment	TRPML1 agonist
O=C(CCc1ccccc1)Nc1nc2n(n1)C(c1ccccc1)CC(=O)N2 (configuration not stated)	-3.8%	0.6%	11.8	31.6µM*	-0.2
COc1cc(/C=C/C(=O)c2ccc([N+](=O)[O-])o2)ccc1O	?	?	-24.8	-15.1%	-0.6
Cc1c(N2C(=O)/C(=C/c3ccc(N(C)C)cc3)N(C)C2=S)c(=O)n(-c2ccccc2)n1C	10µM*	?	-7.3	·	6.1
CCc1ccc2ncc3c(-c4ccc(C)cc4)nn(CC(=O)Nc4ccc(C)cc4)c3c2c1	1.8%	-4.7%	28.3	·	0.3
COC(=O)C1=COC(C)C2CN3CCc4c([nH]c5cc(OC)c(OC)cc45)C3CC12 (configuration not stated)	8.91µM*	-11.6%	·	-4.2%	·
COc1ccc(NC(=O)/C(C#N)=C\c2ccc(N3CCOCC3)o2)cc1	?	15.0%	1.8	3.3%[11.5 µM]	65.4*
CN(C)c1ccc(/C=C/c2ccnc3ccc(Cl)cc23)cc1	·	-16.0%	·	·	5.3
CC(C)N(C(=O)Nc1ccc2nsnc2c1)C(C)C	1.4%	-19.4%	-10.9	31.6µM*	4.3
FC(F)Oc1ccc(-n2cc(-c3ccc(Cl)cc3)[n+]3c2CCCCC3)cc1	7.7%	-0.6%	18.8	14.1µM*	0.1
Cc1ccc(NC(=O)CO/N=C/c2ccc(N(C)C)cc2)cc1	25.1µM*	?	-16.9	-4.5%	4.3
Cc1ccc(CNc2ccc3c(c2)OCO3)cc1	25.1µM*	22.4µM*	29.2	·	5.7
O=C(NCc1ccccc1Cl)c1cccc2c1C(=O)c1ccc(-c3ccc(OC(F)(F)F)cc3)cc1S2(=O)=O	12.6µM*	-8.9%	16.0	3.3%	0.1
Fc1ccc(CNc2nc3ccc(Cl)cc3n3nnnc23)cc1	7.94µM*	-11.6%	13.3	·	-0.1
C(=C\c1ccnc2ccccc12)/c1ccc2ccccc2n1	·	-27.5%	·	·	-0.6
COCCn1nnnc1C(c1ccc(OC)cc1OC)N1CCN(c2ccccc2)CC1 (configuration not stated)	7.0%	-1.6%	-17.2	1.2%	0.4
C(=C\c1ccnc2ccccc12)/c1ccc(N2CCNCC2)cc1	·	-3.5%	·	·	0.6
COc1ccc(NC(=O)/C(C#N)=C/c2ccc(C)o2)cc1	?	-24.6%	-8.3	·	-1.0
CCOC1=C/C(=C/c2c(N)n3oc(C)cc3nc2=O)C=CC1=O	·	·	·	-5.6%	·
O=C(C1COc2ccccc2O1)N1CCCC1 (configuration not stated)	9.7%	-0.1%	-6.8	·	0.3
Cc1cc(C)c(-c2noc(C(=O)OC(C)(C)C)c2C(=O)OC(C)(C)C)c(C)c1	?	2.4%	-2.8	4.1%	52.9*
CCc1ccc(NC(=O)/C(C#N)=C/c2cc3ccc(C)cc3nc2N2CCOCC2)cc1	7.94µM*	-13.5%	10.3	-4.1%	1.2
Cc1nc(SCC(=O)Nc2sccc2C(N)=O)c2c(C)c(C)sc2n1	-1.0%	-11.4%	7.6	·	-1.0
COc1ccc(-n2c(=S)[nH]c3ccccc32)cc1	0.2%	0.7%	-7.6	·	0.1
